The source of these data is PubChem BioAssay (NCATS).

Each structure is given as a SMILES string. Results filed as inconclusive are left out. A call without a number means that no potency is given here. Active and inactive are the calls of the source. Calls come from the whole dose curve; as a rule, active = well fitted activation curve with a large enough effect; inconclusive = small, poorly fitted or top-dose-only effect; inactive = no such curve, though single readings can be large or run the other way.
Potency is the fitted concentration of half-maximal effect.

In this assay the target is Rap guanine nucleotide exchange factor 3 (Homo sapiens) (UniProt O95398). The assay can be described thus: Confirmatory qHTS for agonist of cAMP-regulated guanine nucleotide exchange factor 3 (EPAC1) (AID 1645881).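 For activation: EPAC1 catalysed release of BODIPY-GDP from Rap1B seen as fluorescence loss.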 Note: nearly all actives have a fitted effect of over 75% in size. The following applies: EPAC1 Rap1B BODIPY-GDP exchange fluorescence; series mostly up to 154 µM. (In general: In qHTS, concentration-response curves come from the screen itself.)
Sequence of Rap guanine nucleotide exchange factor 3 (Homo sapiens) (O95398 whole entry, looked up): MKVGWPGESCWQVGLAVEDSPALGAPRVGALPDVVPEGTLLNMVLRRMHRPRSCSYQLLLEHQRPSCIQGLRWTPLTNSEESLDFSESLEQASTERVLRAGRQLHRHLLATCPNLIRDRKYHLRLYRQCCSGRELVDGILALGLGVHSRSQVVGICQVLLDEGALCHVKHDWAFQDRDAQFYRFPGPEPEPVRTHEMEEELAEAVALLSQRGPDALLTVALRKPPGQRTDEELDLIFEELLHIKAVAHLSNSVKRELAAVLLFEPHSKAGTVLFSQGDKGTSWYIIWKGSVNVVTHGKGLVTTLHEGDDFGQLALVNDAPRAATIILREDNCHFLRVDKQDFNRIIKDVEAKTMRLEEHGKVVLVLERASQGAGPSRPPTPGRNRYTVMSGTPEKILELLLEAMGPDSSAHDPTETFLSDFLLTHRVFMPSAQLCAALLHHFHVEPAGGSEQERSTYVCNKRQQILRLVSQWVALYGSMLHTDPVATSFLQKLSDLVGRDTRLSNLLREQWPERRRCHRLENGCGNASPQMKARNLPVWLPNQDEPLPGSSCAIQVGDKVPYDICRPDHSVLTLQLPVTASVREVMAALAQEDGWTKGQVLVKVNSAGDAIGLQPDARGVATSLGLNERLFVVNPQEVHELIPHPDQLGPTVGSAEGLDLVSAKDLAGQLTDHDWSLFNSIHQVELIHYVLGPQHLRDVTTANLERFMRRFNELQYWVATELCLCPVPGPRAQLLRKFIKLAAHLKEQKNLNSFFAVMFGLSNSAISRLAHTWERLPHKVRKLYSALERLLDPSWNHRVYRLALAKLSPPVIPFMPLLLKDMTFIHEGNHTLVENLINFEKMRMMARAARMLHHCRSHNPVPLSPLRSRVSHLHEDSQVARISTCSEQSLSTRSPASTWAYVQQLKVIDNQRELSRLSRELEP
Take `CC(c1nc2ccccc2n1Cc1ccccc1)n1c(-c2cnccn2)nc2ccccc21` (stereo not given): the Potency result is “inactive”.
As for `Cc1ccc(NC(=O)CC2S/C(=N/N=C3\CCCc4ccccc43)NC2=O)cc1` (stereo not given), the entry is “inactive”; as for `CCOC(=O)C1=CN(Cc2cccc(F)c2)S(=O)(=O)NC1c1ccc(Br)cc1F` (stereo not given), “inactive”.
As for `CCOC(=O)c1cc2c(ccn2C)n1CC(=O)N1CCN(c2cccc(C(F)(F)F)c2)CC1`, the entry is “inactive”.
As for `CCOC(=O)c1ccc(NC(=O)c2c(NCc3cccs3)sc3c2CCCCC3)cc1`, the entry is “inactive”; as for `S=c1[nH]nc(-c2cc(-c3ccccc3)n[nH]2)n1/N=C/c1cccc(Cl)c1`, “inactive”; as for `CCc1ccc(/C=C2\SC(=S)N(CCCC(=O)Nc3ccccc3C(=O)O)C2=O)cc1`, “inactive”.
On to `Cc1noc(NS(=O)(=O)c2ccc(N/C=C\C(=O)c3cccc4ccccc34)cc2)c1C`, for which the Potency result is “inactive”.
For the compound `O=C(O)CC/C(=C/c1cccc(NC(=O)c2ccccc2Cl)c1)c1nc2ccccc2s1`, the Potency was 100 µM (active).
The value for `CC(=O)c1ccc(OCc2nnn(CC(=O)NS(=O)(=O)c3ccc(C)cc3)c2-c2ccccc2)cc1` was “inactive”; that for `O=S(=O)(c1ccc2c(c1)C(O)c1ccccc1CC2)C(F)(F)F` (stereo not given) was “inactive”; that for `CCc1nc(Oc2cccc(F)c2)c2oc3ccccc3c2n1` was “inactive”.
The value for `O=C(Nc1cccc(Cl)c1)Nc1ccccc1NS(=O)(=O)c1cccs1` was “inactive”; that for `COc1ccc(/C=C2\C(=O)NC(=S)N2C(=O)c2ccc(F)cc2)cc1` was “inactive”.
On to `O=C(COc1ccc(Cl)cc1)NC1=NN(c2ccccc2)C(=O)C1`, for which the Potency result was “inactive”.
`Oc1ccc2ccccc2c1/C=N/c1nc2c(s1)CCCC2`: the Potency result was “inactive”.
As for `CCOc1cc(CNc2ccc(O)cc2)cc(Cl)c1OCc1ccccc1`, the Potency result was “inactive”.
With `COc1ccc(/C=N/NC(=O)c2[nH]c3ccc(Br)cc3c2-c2ccccc2)c(C(=O)O)c1OC`, the Potency result is “inactive”.
On to `Cc1cc(/C=C2\SC(=S)NC2=O)c(C)n1-c1cccc(O)c1`, for which the Potency result is “inactive”.
As for `C#Cc1ccc([C@@H]2C=C(C(=O)OCC=C)O[C@H](OCc3ccc(CO)cc3)C2)cc1`, the entry is “inactive”; as for `Oc1ccc(NCc2cccc(OCc3ccccc3)c2)cc1`, “inactive”; as for `Fc1ccc(/C=C2\CCCC3=C2Nc2ncnn2C3c2ccc(F)cc2)cc1` (stereo not given), “inactive”.
The value for `COc1cccc(/C=C2\SC(=S)NC2=O)c1OS(=O)(=O)c1ccc(NC(C)=O)cc1` was “inactive”; that for `CN(C)S(=O)(=O)c1ccc(N2CCCC2)c(C(=O)NCC2COc3ccccc3O2)c1` (stereo not given) was “inactive”; that for `CC(CNC(=O)c1sc2ncccc2c1-n1cccc1)c1ccccc1` (stereo not given) was “inactive”.
As for `Cc1cc(N2CCOCC2)ccc1/C=C1/SC(=O)NC1=O`, the entry is “inactive”; as for `CC1=NN(c2ccccc2)C(=O)C1C(=O)c1cc([N+](=O)[O-])cc([N+](=O)[O-])c1` (stereo not given), “inactive”.
Turning to `COc1ccc(NC(=O)Cn2ncc(Cl)c(Cl)c2=O)cc1S(=O)(=O)N1CCOCC1`, the Potency result is “inactive”.
The value for `COc1ccccc1NC(=O)c1ccccc1NS(=O)(=O)c1cccs1` was “inactive”; that for `O=C(Nc1ccccc1)C1=C(O)CC(c2ccc(Cl)cc2)N2CCN=C12` (stereo not given) was “inactive”.
As for `CCCCn1c(COc2cccc(OC)c2)nc2ccccc21`, the entry is “inactive”.
As for `CCC(C)Cn1c(O)cc2nn(-c3nc4ccccc4s3)c(=O)c-2c1C` (stereo not given), the entry is “inactive”.
Turning to `Cc1ccc(-n2nc3ccc(NC(=O)/C=C/c4ccco4)cc3n2)cc1C`, the Potency result is “inactive”.
As for `COCCN1C(=O)c2[nH]nc(-c3ccccc3O)c2C1c1ccc(Cl)c(Cl)c1` (stereo not given), the entry is “inactive”.
The value for `COc1ccc(OC)c(NC(=O)C(C)Oc2ccc(Br)cc2)c1` (stereo not given) was “inactive”; that for `CCc1nc2c(OCc3ccc(OC(F)F)cc3)cccn2c1N(C)C(=O)c1cccs1` was “inactive”.
The value for `Cc1cc(C)c(S(=O)(=O)c2ccccc2)c(OC(=O)c2c(F)cccc2F)n1` was “inactive”; that for `COc1cc(OC)c(NC(=O)CN(C)S(=O)(=O)c2ccc(-c3ccc(=O)[nH]n3)s2)cc1Cl` was “inactive”; that for `O=C(O)c1ccc(N/N=C/c2ccc(-c3ccccc3Cl)o2)cc1` was “inactive”.
As to `COc1cn(-c2ccccc2)nc1C(=O)Nc1ccc(C)cc1Cl`, the Potency entry was “inactive”.
